Source: PubChem BioAssay (EPA / NIEHS)
Inconclusive results are not listed. Calls of active or inactive are those of the source. The calls were made as follows: active = hit-call score of the fitted dose curve at least 0.9, where 1 is the maximum; inconclusive = response in the unintended direction; inactive = score below 0.9.

What follows are molecules tested against Sodium channel protein type 1 subunit alpha (Rattus norvegicus) (UniProt P04774) (assay: NVS_IC_rNaCh_site2: NovaScreen (NVS) Ion Channel Assay for rat Sodium Channel, Site 2 (NaCh) (AID 2283322);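 also: hit means loss of radioligand binding signal relative to DMSO so AC50 marks displacement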).
Procedure: NVS_IC_rNaCh_site2 is a biochemical, single-readout assay that uses extracted gene-proteins from Rat forebrain membranes in a tissue-based cell-free assay. Measurements were taken 1 hour after chemical dosing in a 48-well plate.NVS_IC_rNaCh_site2 is one of one assay component(s) measured or calculated from the NVS_IC_rNaCh_site2 assay. It is designed to make measurements of radioligand binding, a form of binding reporter, as detected with scintillation counting signals by Filter-based radiodetection technology.Data from the assay component NVS_IC_rNaCh_site2 was analyzed into 1 assay endpoint. This assay endpoint, NVS_IC_rNaCh_site2, was analyzed in the positive analysis fitting direction relative to DMSO as the negative control and baseline of activity. Using a type of binding reporter, loss-of-signal activity can be used to understand changes in the binding as they relate to the gene Scn1a. Furthermore, this assay endpoint can be referred to as a primary readout, because the performed assay has only produced 1 assay endpoint. To generalize the intended target to other relatable targets, this assay endpoint is annotated to the ion channel intended target family, where the subfamily is sodium channel.
Binding assays used specific radioligands (tritiated, iodinated) with non-radioactive competitive displacement ligands in agonist or antagonist protocols (as indicated) and various reference compounds and inhibitors to titrate specific binding to receptors and transporters. Most enzyme assays (CYPs, kinases, phosphatases, proteases, HDACs) used recombinant protein and specific substrates (fluorescence mostly, some colorimetric and radioactive) and inhibitors, followed by a biochemical separation of substrate and product. All assays for the biochemical HTS were initially run in duplicate at a single concentration (10 uM for CYP450 assays and 25 uM for all others). […] Each assay was run with positive and negative controls, and concurrent controls on every plate. The follow-up (secondary) screen tested active chemical-pairs in concentration series, as well as a few additional assays not tested in the primary screen, some selected negative inactives, and several cases re-run in the concentration series for confirmatory purposes.

Structure (SMILES)	AC50	outcome
COCCOc1cc2cc(C(=O)NC3CCN(C(C)C)CC3)n(CC(=O)Nc3ccc(Cl)cn3)c2cn1	25.8 µM (active)	
CCOC(=O)c1ccc(C2CCC(NC[C@H](O)COc3ccc(O)c(NS(C)(=O)=O)c3)CC2)cc1 (stereo not given in full)	3.33 µM (active)	
CCOC(=O)COc1ccc2c(c1)CC(NCC(O)c1cccc(Cl)c1)CC2 (stereo not given)	6.7 µM (active)	
COc1cccc(-c2ccc(/C=C\CN3CCCCCC3)cc2Cl)c1	1.33 µM (active)	
COc1ccc(-n2nc(C(F)F)cc2-c2ccc(S(C)=O)cc2)cc1 (stereo not given)		inactive
CCN(C(=O)c1cc(C)cc(OC[C@H](C)Nc2ccncc2)c1)C(C)C	10.1 µM (active)	
Nc1ccc(Nc2ccccc2)cc1	5.39 µM (active)	
CC[C@H]1CC[C@H](NCc2cc3c(cc2OC)[C@H]2C[C@H]2C(=O)N3C)[C@H](c2ccccc2)N1	0.163 µM (active)	
CNS(=O)(=O)c1cc(C(=O)N2CCC(CCN3C4CCC3CC(n3c(C)nc5ccccc53)C4)(c3cccc(F)c3)CC2)c(Cl)cc1F (stereo not given)	13.1 µM (active)	
CCCN(C1CCN(C(=O)C2CCNCC2)CC1)[C@@H]1CCc2ccc(OC)cc2C1	7.66 µM (active)	
CCOc1cccc(-n2cc(C(=O)N3CCN(c4cc(C(=O)O)c5ccccc5c4)CC3)nc2-c2ccc(C)cc2)c1	7.07 µM (active)	
Cc1[nH]cnc1C[C@H]1CCc2c(C)c3ccccc3n2C1=O	10.4 µM (active)	
CCCCCCc1ccc(O)cc1O		inactive
CC(C)CC(C)(O)C#CC(C)(O)CC(C)C (stereo not given)		inactive
O=c1[nH]c2ccc(S(=O)CCN3CCC(Cc4ccc(F)cc4)CC3)cc2o1 (stereo not given)	6.76 µM (active)	
O=P(OC(CCl)CCl)(OC(CCl)CCl)OC(CCl)CCl		inactive
CCn1nc(Cc2ccccc2)cc1C1CCN(C[C@H]2C[C@H](N(C)[C@@H](C(=O)O)C(C)C)C[C@@H]2c2cccc(F)c2)CC1	17.4 µM (active)	
CCc1cc(SCc2sc(-c3ccc(C(F)(F)F)cc3)nc2CN2CCN(c3ccc(OC)cc3)CC2)ccc1OCC(=O)O	25 µM (active)	
O=C(O)CC(O)C(=O)O (stereo not given)		inactive
CCCCC(CC)COC(=O)CCCCCCCCC(=O)OCC(CC)CCCC (stereo not given)		inactive
